Assay outcomes (PubChem)
The full list was thinned out, with hits kept by preference.
Methyltransferases: Primary Screen for Target Class Profiling of Small Molecule Inhibitors of Methyltransferases | purified enzyme, MTase-Glo SAH luminescence; stronger effect = lower value | calls only at 40 µM | 25,000 compounds, 3.9% hits | AID 1745853, 2022; call rule not given here
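Each enzyme was reacted with SAM and its substrate, with compounds tested once at 40 uM; SAH formed was read by MTase-Glo luminescence.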
Large screens that a line does not name were inactive; ! = not confirmed by another sample.

Cc1ccc(Cn2c(=O)c3ccccc3n3c(CCC(=O)Nc4cccc(Cl)c4)nnc23)cc1	none
O=c1[nH]ccc2nc(-c3ccc(CN4CCC(c5nc(-c6ccccn6)n[nH]5)CC4)cc3)c(-c3ccccc3)cc12	Methyltransferases active
CCOC(=O)c1cc2n(n1)CC(C)(C(=O)NC1CCCCC1)N(c1cccc(OC)c1)C2=O (stereo not drawn)	none
CCOC(=O)c1cc2n(n1)CC(C)(C(=O)NC1CCCCC1)N(c1cc(Cl)ccc1OC)C2=O (stereo not drawn)	none
COc1ccc2nc(NC(=O)Cn3c(=O)oc4cc(S(=O)(=O)NC(C)C)ccc43)sc2c1	none
Cc1ccc(Cn2c(=O)c3ccccc3n3c(CCC(=O)N4CCC(N5CCCCC5)CC4)nnc23)cc1	Methyltransferases active
O=C(/C=C/c1ccc(O)cc1)OC[C@]12O[C@H]1[C@@H](O)[C@@H]1C=CO[C@@H](O[C@@H]3O[C@H](CO)[C@@H](O)[C@H](O)[C@H]3O)[C@@H]12	none
CC(C)CCNC(=O)N1CCn2cccc2C1C (stereo not drawn)	none
N#Cc1ccc(N2N=C3c4ccc(C(=O)O)cc4CC[C@@H]3[C@@H]2C2CCCC2)cc1Cl	Methyltransferases active
O=C(c1ccc(Cl)cc1)N1CCN(c2ccnc3cc(Cl)ccc23)CC1	Methyltransferases active
O=S(=O)(Nc1ccc(F)cc1)c1ccc2[nH]c3c(c2c1)CCCC3	none
COc1cc(OC)c(NC(=O)N2CCn3cccc3C2C)cc1Cl (stereo not drawn)	none
O=c1[nH]c2ccc(S(=O)(=O)Nc3ccc(N4CCOCC4)cc3)cc2[nH]1	none
CC(C)C1c2cccn2CCN1C(=O)NCCc1ccccc1 (stereo not drawn)	none
O=C(CCc1nnc2n(CCc3ccccc3)c(=O)c3ccccc3n12)NCCCN1CCCCC1	Methyltransferases active
CNC(=O)c1cc(-c2cnc(OC)nc2)cc2c1OCCN2Cc1cccnc1	none
CCCN1C(=O)c2c(C(=O)NCc3ccccc3C)ncn2CC1(C)C(=O)NCCC(C)C (stereo not drawn)	none
C=CC(=O)Nc1cccc(Nc2nc(Nc3ccc(OCCOC)cc3)ncc2F)c1	Methyltransferases active
O=C(Nc1ccc(Oc2ccnc3[nH]ccc23)c(F)c1)c1cccn(-c2ccc(F)cc2)c1=O	none
Cc1cc2c(cc3n2CC(C)(C(=O)NC2CCCCCC2)N(c2cccc(C)c2C)C3=O)o1 (stereo not drawn)	none
CC(=O)Nc1c2n(c3ccccc13)CC(C)(C(=O)NC1CCCCC1)N(Cc1ccccc1C)C2=O (stereo not drawn)	none
CC1(C(=O)NC2CCCCCCC2)Cn2c(cc3sccc32)C(=O)N1Cc1ccc(F)cc1 (stereo not drawn)	none
COc1cc2ncnc(Nc3cccc(O)c3)c2cc1OC	none
CCCN1C(=O)c2c(C(=O)NCc3ccccc3F)ncn2CC1(C)C(=O)NC1CCCC1 (stereo not drawn)	none
CC(C)CCNC(=O)CCc1nnc2n(Cc3ccccc3Cl)c(=O)c3ccccc3n12	none
CC(CN1C(=O)c2ccc(-c3ccccc3)n2CC1(C)C(=O)NC1CCCC1)c1ccccc1 (stereo not drawn)	none
CNS(=O)(=O)CCc1ccc2[nH]cc(C3CCN(C)CC3)c2c1	none
C=C[C@H]1[C@H](O[C@@H]2O[C@H](CO)[C@@H](O)[C@H](O)[C@H]2O)OC=C(C(=O)OC)[C@H]1CCOC(=O)c1cc(O)c(O)c(O)c1	Methyltransferases active
COc1cc(N2CCC(N)CC2)ccc1Nc1ncc(Cl)c(-c2c[nH]c3ccccc23)n1	Methyltransferases active
CC(C)C(=O)O[C@@H]1[C@@H](O)[C@@H](O[C@H]2O[C@H](CO)[C@@H](O)[C@H](O)[C@H]2O)O[C@H](CO)[C@H]1O	none
O=C(CC1CCCC1)N1CCC(c2noc(-c3cnccn3)n2)C1 (stereo not drawn)	none
COc1ccc(CCNC(=O)c2cc3n(n2)CC(C)(C(=O)NC2CCCCC2)N(C)C3=O)cc1OC (stereo not drawn)	none
O=C(CC1CCOCC1)N1CCN(c2ncccn2)CC1	none
O=C(c1ccc2c(=O)nc3c(-c4cccc(F)c4)n[nH]n3c2c1)N1CCN(c2ccc(F)cc2)CC1	none
CC1CCCCN1CCNC(=O)CCc1nnc2n(Cc3ccc(F)cc3)c(=O)c3ccccc3n12 (stereo not drawn)	Methyltransferases active
CCCn1c(=O)c2ccccc2n2c(SCC(=O)Nc3ccc(C)cc3)nnc12	none
CC(C)OCCCn1c(=O)c2ccccc2n2c(=O)n(CC(=O)NCc3ccccc3Cl)nc12	none
CC1CCCC(NC(=O)C2(C)Cn3c(ccc3-c3ccco3)C(=O)N2CCc2ccccc2)C1C (stereo not drawn)	none
C=C1C(=O)OC2CC3(C)C(CC12)C(C)=CC(O)C3OC(C)=O (stereo not drawn)	Methyltransferases active
CCCN1C(=O)c2c(C(=O)NCc3cccc(F)c3)ncn2CC1(C)C(=O)NCc1ccc(C)cc1 (stereo not drawn)	none
C=CC1C(O[C@@H]2O[C@H](CO)[C@@H](O)[C@H](O)[C@H]2O)OC=C(C(=O)OC)C1Cc1nccc2c1[nH]c1ccccc12 (stereo partly drawn)	none
O=S(=O)(Nc1cccnc1)c1ccc(Cl)c(-c2nnc(-c3ccccc3)o2)c1	none
COc1ccc2c(c1)CC(NS(=O)(=O)c1ccc(C)cc1)CO2 (stereo not drawn)	none
C=CCn1c(=O)c2ccc(C(=O)NCC(C)C)cc2n2c(=O)n(CC(=O)Nc3ccccc3C)nc12	none
CCOc1ccc(OCC)c(NS(=O)(=O)c2ccc3[nH]c4c(c3c2)CCCC4)c1	none
CC1(C(=O)NC2CCCCC2)Cn2c(cc3sccc32)C(=O)N1Cc1ccccc1F (stereo not drawn)	none
c1ccc(CCCN2CC[C@H](c3nc4ccccc4s3)C2)cc1	none
CC(C)OCCCNC(=O)CCc1nnc2ccc(NCc3ccccc3Cl)nn12	none
CCCn1c(=O)c2ccc(C(=O)NC(C)CC)cc2n2c(=O)n(Cc3ccc(Cl)cc3)nc12 (stereo not drawn)	none
CC(C)(O)C(=O)N1CCN(c2ccc(C(F)(F)F)c(C3=C(c4c[nH]c5ccccc45)C(=O)NC3=O)c2)CC1	Methyltransferases active
COc1ccc(Cl)cc1N1C(=O)CSc2c(c3ccccc3n2C)C1C(=O)NCc1ccccc1 (stereo not drawn)	none
COc1cccc(NC(=O)CCc2nnc3n(Cc4ccc(Cl)cc4)c(=O)c4ccccc4n23)c1	none
CN1CCC2(C1)CN(Cc1ccccc1)c1ccc(C(=O)N3CCOCC3)cc12 (stereo not drawn)	none
COc1ccc(CNC(=O)CCn2ccc3cc(S(=O)(=O)N4CCCCC4)ccc32)cc1OC	none
Cc1ccc(S(=O)(=O)/C=C/C#N)cc1	Methyltransferases active!
COc1cccc(CCC(=O)N2CCC(OCC3CC3)C2)c1 (stereo not drawn)	none
CC(C)n1nc(OC(C)(C)C(=O)Nc2ccccn2)c2cc(CN3CCOCC3)ccc21	none
COCCCNc1nc2c(-c3cccc(F)c3)nnn2c2ccc(Cl)cc12	none
Cc1ccc2c(c1)c(-n1cccc1)c1n2CC(C)(C(=O)NC2CCCCC2)N(Cc2ccco2)C1=O (stereo not drawn)	none
COc1ccccc1CNC(=O)C1(C)Cn2c(cc3ccccc32)C(=O)N1CCN1CCOCC1 (stereo not drawn)	none
Cc1nc2c3ccccc3n3c(CCCC(=O)N4CCN(c5cccc(C)c5C)CC4)nnc3n2n1	none
